Assay results published in publication PMC7819943, “Rice protein-binding microarrays: a tool to detect cis-acting elements near promoter regions in rice”.
In all, about 68,000 sequences were measured (“fluorescence intensity (a.u.)”: median about 9,100, highest 2% from about 16,000 on). Many of the other results were omitted from the sample, so the highest values are more common in it than they were.

Each sequence was assayed against OsWRKY34 (Oryza sativa, UniProt Q0JBA9 1-250) (assay: protein-binding microarray (RPBM); PBS, 2% BSA, 51.3 ng/ul salmon testes DNA, 50 uM zinc acetate, 200 nM TF, 25 C, 1 h; high values mean tight binding). Settings: protein: recombinant; tags: N-terminal polyhistidine and DsRed monomer fusion (pET32a); label: CyDye5-dUTP incorporated in the synthesized complementary strand; 3' TTTTT single-stranded linker to array surface; dsDNA, one strand shown.
Summary of the method: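 Transcription factors, each fused N-terminally to a polyhistidine tag and DsRed, were expressed in E. coli BL21-CodonPlus and purified on Ni–NTA. A custom Agilent array was made double-stranded by primer extension with Cy5-dUTP and blocked with 2% BSA. It was incubated with 200 nM protein in PBS, 2% BSA, salmon testes DNA and 50 µM zinc acetate at 25 °C for 1 h, then washed. The binding signal is per-feature fluorescence intensity (arbitrary units) read on an Axon 4000B scanner.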

Chain of OsWRKY34 (Q0JBA9 entry or part of it): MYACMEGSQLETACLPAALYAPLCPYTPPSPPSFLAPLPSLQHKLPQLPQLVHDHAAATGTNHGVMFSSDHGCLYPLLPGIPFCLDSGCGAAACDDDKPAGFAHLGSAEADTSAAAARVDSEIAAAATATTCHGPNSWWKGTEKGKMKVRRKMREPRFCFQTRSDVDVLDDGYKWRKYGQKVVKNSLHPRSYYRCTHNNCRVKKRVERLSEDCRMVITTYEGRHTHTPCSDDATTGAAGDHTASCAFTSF

Sequence | binding signal
CCTCATCCGCTGCTCTGCTCCCACCATTGCTGCTCTCTCTCGGAGTCACCTAGTGCAG | 17700 fluorescence intensity (a.u.)
CCTTGTACCTCTGTCCAGATTCATTGTACTAAGATATGTCCGGAGTCACCTAGTGCAG | 8540 fluorescence intensity (a.u.)
ATTTTTTTTCTAGTCAAACTTTGTTAAGTTTGACCAAAATCGGAGTCACCTAGTGCAG | 9790 fluorescence intensity (a.u.)
AGATGGTGTTTGGATGGGAGGGATTTATTTTAGTCCCTCTCGGAGTCACCTAGTGCAG | 10200 fluorescence intensity (a.u.)
CTGCTCTAACTGAAGTGCCAGGTGACTTGCTTGGTTGGTTCGGAGTCACCTAGTGCAG | 18300 fluorescence intensity (a.u.)
GTTTTACTAGTGAATTTTCTTTTCTTTGCTTCGTTTAATGCGGAGTCACCTAGTGCAG | 8930 fluorescence intensity (a.u.)
CTCTACTATCGATCTTTTTTCCACGTCGGTCGCGGCTTTTCGGAGTCACCTAGTGCAG | 9580 fluorescence intensity (a.u.)
GTTTTAATAATGTGTTTGTTTTGGGTTAAAAACCATACTACGGAGTCACCTAGTGCAG | 8340 fluorescence intensity (a.u.)
CTCTCTTTCTTCTTTGTGTCTTTGTTTCTTTTCTTTTTTCCGGAGTCACCTAGTGCAG | 14700 fluorescence intensity (a.u.)
CATTTGTGGTTTGTACATATTTATATAAGTTATTATAAATCGGAGTCACCTAGTGCAG | 9060 fluorescence intensity (a.u.)
ATATATATATATATATATATAGACGTATTCCTGTATCCGCCGGAGTCACCTAGTGCAG | 21000 fluorescence intensity (a.u.)
ACCCATTACAACCCTGTAGTACATGCCACACCGTTTGACACGGAGTCACCTAGTGCAG | 10800 fluorescence intensity (a.u.)
TGGGGATGGCGGAGGTTAGCGGCGCGCTTTTTTTTCTATTCGGAGTCACCTAGTGCAG | 14500 fluorescence intensity (a.u.)
ACCTACTCACAATCACAGAATCACATCATAACATTATTGTCGGAGTCACCTAGTGCAG | 9160 fluorescence intensity (a.u.)
GTAAATTATGTATGACGCGGTTGACTTTTTATTAACGTTTCGGAGTCACCTAGTGCAG | 16800 fluorescence intensity (a.u.)
AGTTCTTGGAGTCACATGGTTGGTGGTGGTGTGGGCAGTTCGGAGTCACCTAGTGCAG | 14200 fluorescence intensity (a.u.)
TTGGTGGGTGGCGCGGTGGCCGGACCTGGGGTGGTGGGCGCGGAGTCACCTAGTGCAG | 15900 fluorescence intensity (a.u.)
AACGGTTCTTCTGGTCATTTCCAATTCGCCATCCGTCTGTCGGAGTCACCTAGTGCAG | 8930 fluorescence intensity (a.u.)
GATGGTGTGTGTGTGTGGCTGTGTGCACCTAAGAATTTCTCGGAGTCACCTAGTGCAG | 10400 fluorescence intensity (a.u.)
CTCTCTCTCTCTCTGCAGCTAGGCCATATGCATCTCTCCTCGGAGTCACCTAGTGCAG | 9070 fluorescence intensity (a.u.)
TTCTTTTGTTGTCCAATTCATTTCCATTTCTTGCCGTTTTCGGAGTCACCTAGTGCAG | 8320 fluorescence intensity (a.u.)

Sequence | binding signal
ATATGGCATTGTTTCTGTGTTATTCAGGCGCACCTTTAAACGGAGTCACCTAGTGCAG | 10100 fluorescence intensity (a.u.)
CGCAGTCCGAAGTTGATTTTTTTTTTTTTTACGGAGTACTCGGAGTCACCTAGTGCAG | 8250 fluorescence intensity (a.u.)
GTTTGTCAAAAAGTCAACGGCGTCATATATTATACGGAGGCGGAGTCACCTAGTGCAG | 18800 fluorescence intensity (a.u.)
TCTTCTTCTTGTTGTTCTTGTTCTTTCTTCTTCCCCTTTTCGGAGTCACCTAGTGCAG | 18800 fluorescence intensity (a.u.)
AGTTCGGGGTGGTTTAAAGTGTAAAAAAATGTTAATAAAACGGAGTCACCTAGTGCAG | 8870 fluorescence intensity (a.u.)
TTTTTTGGTTGTTGATATGATGTTCTTTTTTCCTCATTCTCGGAGTCACCTAGTGCAG | 8990 fluorescence intensity (a.u.)
ATCTGTTATGTTTGCCCTGTCATTGGTTCTGCTAATCAATCGGAGTCACCTAGTGCAG | 9160 fluorescence intensity (a.u.)
ACCCGCACACCGTCCCGTGCCAGCTGCCTCGCCACCGTTCCGGAGTCACCTAGTGCAG | 11900 fluorescence intensity (a.u.)
GTTCTTCGTTAATACGGTGCTTTCATTATTTTGTTTTCCCCGGAGTCACCTAGTGCAG | 16600 fluorescence intensity (a.u.)
AAACAATTATCTAAAAACCTCACTATTAATAGAGAGATTCCGGAGTCACCTAGTGCAG | 38700 fluorescence intensity (a.u.)
ACATGTGGAGGGAACAGGGCGTGGAATCAAGGGTCGGGATCGGAGTCACCTAGTGCAG | 8290 fluorescence intensity (a.u.)
TAGCGTCGTTGACTTTTGAACACATTTTTATCATTTAAATCGGAGTCACCTAGTGCAG | 22400 fluorescence intensity (a.u.)
AAACCTCCACCACCACCGCCACCACCGCCGCGCAAAACCCCGGAGTCACCTAGTGCAG | 8700 fluorescence intensity (a.u.)
CATTCTCTTCTCAACCAATAACAACTCTTCCACCATTCACCGGAGTCACCTAGTGCAG | 9540 fluorescence intensity (a.u.)
AAACTCTCACTCGCTCACTCACACCTCACACGCTGCTGCTCGGAGTCACCTAGTGCAG | 8070 fluorescence intensity (a.u.)
CTGCCGGCTGCTCAATTTATTCCCTTGCTGTTTCATTTCGCGGAGTCACCTAGTGCAG | 45500 fluorescence intensity (a.u.)
TCCCAGCAAATGCAACGCTCGTACTCCTCGCATCAACAGCCGGAGTCACCTAGTGCAG | 8210 fluorescence intensity (a.u.)
TTAATTATTTCTTGGTATTTGGGTTAAGGGTGGTTGTGCCCGGAGTCACCTAGTGCAG | 12600 fluorescence intensity (a.u.)
TGTAGTAATTGGGTATCTTCATCATTTGTCCTAAAAAAGTCGGAGTCACCTAGTGCAG | 8080 fluorescence intensity (a.u.)
TTTTACCAACTTTCTTAATACTCGTGTCCACCTAAAAAATCGGAGTCACCTAGTGCAG | 8440 fluorescence intensity (a.u.)
AGATGTTTTGACTTTAGTCAAAGTCAAACTGCTTTAAGTTCGGAGTCACCTAGTGCAG | 11800 fluorescence intensity (a.u.)

Sequence | binding signal
TTCCTCTTCTCTTCTCGTCTCTTGTAGTAGTATATATTTACGGAGTCACCTAGTGCAG | 8430 fluorescence intensity (a.u.)
GCCCGCTGCTCTGCTCTCTCATCTTTTATCTCACTAAAATCGGAGTCACCTAGTGCAG | 8960 fluorescence intensity (a.u.)
TGGCTGCCGGACTTGGGAGGGACACTGGGTTGGTTGTGGGCGGAGTCACCTAGTGCAG | 9440 fluorescence intensity (a.u.)
TATTTACTTTATTTCCTCCATTTATGTCGTTTTAGTTTTGCGGAGTCACCTAGTGCAG | 9590 fluorescence intensity (a.u.)
ATGTATAACACTGTTGACTTTTTAAGATATATTTGATCATCGGAGTCACCTAGTGCAG | 15900 fluorescence intensity (a.u.)
GTGGTGGTGGTGGTGGTGGTGGCGGCGGCGGCCGGCCATGCGGAGTCACCTAGTGCAG | 20000 fluorescence intensity (a.u.)
GAAGAGCCGGCTCGTTCCTCTCCTTCCCGTTCACATTTCACGGAGTCACCTAGTGCAG | 8260 fluorescence intensity (a.u.)
CACTATTCACGTTTAACGTTTGACCGTTCTTCTTATTTGACGGAGTCACCTAGTGCAG | 10300 fluorescence intensity (a.u.)
GTCATTTTGTCTTTTTCTCTAAGTCAAACTTCTTTAATTTCGGAGTCACCTAGTGCAG | 10900 fluorescence intensity (a.u.)
GGTTTTAAAGGGGTTCCATACACGTATGATAATAAGAGACCGGAGTCACCTAGTGCAG | 8180 fluorescence intensity (a.u.)
GTTCTCTTTTTTGTTTGTCTTTCCTAGTGCAATATGTTTCCGGAGTCACCTAGTGCAG | 10700 fluorescence intensity (a.u.)
TATTGTCTGGGGTTTGCTTATTGGCTTTTCAGGCCATGTCCGGAGTCACCTAGTGCAG | 9320 fluorescence intensity (a.u.)
TTCAGAGTATTGTGATCCTTAAATCGAACCGTTGACTCTACGGAGTCACCTAGTGCAG | 9490 fluorescence intensity (a.u.)
TGGTGACGATGGTGATGTTCTTGTTGTTGGTTTTTCCTTTCGGAGTCACCTAGTGCAG | 9530 fluorescence intensity (a.u.)
GCTCCAGATCTGTGGGTGTCTTTGGGTGAGTGGGCAAATACGGAGTCACCTAGTGCAG | 11200 fluorescence intensity (a.u.)
CATTCCTATCAAAATCCTACGTTTTTCCTATTCCTACGTTCGGAGTCACCTAGTGCAG | 9840 fluorescence intensity (a.u.)
GTTGTCGGTGTGTGGGTGGTGATATATTTTTTTAACTGGTCGGAGTCACCTAGTGCAG | 9020 fluorescence intensity (a.u.)
GAGAACCTAATTGTGAGGCTCCTAGTTACACGACAAATCACGGAGTCACCTAGTGCAG | 56300 fluorescence intensity (a.u.)
GAACACGATGACATCGGATCGGGTCGGTTTCTCTCTTGCTCGGAGTCACCTAGTGCAG | 9010 fluorescence intensity (a.u.)
GATGCGCGCGAACGGAGACGACGGGGTAGGGTGGGGAGGGCGGAGTCACCTAGTGCAG | 12300 fluorescence intensity (a.u.)
TGTTCTGCCAGCCAATCCAGATCGCCCTCGTATGCACGCTCGGAGTCACCTAGTGCAG | 8890 fluorescence intensity (a.u.)

Sequence | binding signal
GTAGGCTTTTGTTTCGGGTGGGATAATATCTTGGGGAAAGCGGAGTCACCTAGTGCAG | 20700 fluorescence intensity (a.u.)
ATATCTGTTTTTACGGTTCGAGGACGTTTTTATATCCGATCGGAGTCACCTAGTGCAG | 8940 fluorescence intensity (a.u.)
AGTCGCAGTGGTTTTGGTTGGTTGGTTGATTACATTTTGACGGAGTCACCTAGTGCAG | 20000 fluorescence intensity (a.u.)
GCCGCCACCGCAACCTACCGCCGCCGCGGCAAGCCCAAGCCGGAGTCACCTAGTGCAG | 8960 fluorescence intensity (a.u.)
ATGTTTACGTGCAACACATTATGGTTCTCTTCTCTGTAAACGGAGTCACCTAGTGCAG | 8230 fluorescence intensity (a.u.)
ATGTAGATGTGGTCATGTGGGTGCTATCTGTGTGGGTGATCGGAGTCACCTAGTGCAG | 9360 fluorescence intensity (a.u.)
GTTTCGTGGTGGTTGCTGGGCTTTTCGTTGGCGTGGGTGGCGGAGTCACCTAGTGCAG | 11500 fluorescence intensity (a.u.)
ACCGACCTACTTAATTGCCTCCTGCCAAAATGACCCTTTACGGAGTCACCTAGTGCAG | 9140 fluorescence intensity (a.u.)
ACGTTGTTTGTGTCACGCTTCTCAAATCCCTTGGTGTTCTCGGAGTCACCTAGTGCAG | 11700 fluorescence intensity (a.u.)
GGCCGGCGACGCTGAACGGGGTGGGGTAGTCTGCTATTTACGGAGTCACCTAGTGCAG | 18000 fluorescence intensity (a.u.)
TACCTGATTTGTGCATATGTTTCTTTCTGTTTTGCCCTTACGGAGTCACCTAGTGCAG | 8170 fluorescence intensity (a.u.)
GCGCTCCCGTCGTTGTCTCCGCTGCTTTGTTTCTCGTCGCCGGAGTCACCTAGTGCAG | 11600 fluorescence intensity (a.u.)
GCGTCTGGGGCCTCGGGCGGCGCGCGCGGGGAGGGGCGTGCGGAGTCACCTAGTGCAG | 10500 fluorescence intensity (a.u.)
AACGGTCAAATATGTGCTAAAAAGTCAACGGTGTCAAATACGGAGTCACCTAGTGCAG | 11300 fluorescence intensity (a.u.)
AACCCACCTGCACGCACCGTCCTTACCTCTGTTCGATTGACGGAGTCACCTAGTGCAG | 16800 fluorescence intensity (a.u.)
ACGCCGTTGATTTTTTTAAACATATTTGACCGTTCGTCTTCGGAGTCACCTAGTGCAG | 11400 fluorescence intensity (a.u.)
GTTCATTTTCATGTTATTTTTCATGTAACTACATTATTATCGGAGTCACCTAGTGCAG | 8990 fluorescence intensity (a.u.)
AGCTATATTACTCACCTTCTCTCTTTAAGCCTGTCTAGTACGGAGTCACCTAGTGCAG | 10300 fluorescence intensity (a.u.)
CGTTATTCCGCTGTTGTTTTTTTTTTCTTTTGTAAGTATGCGGAGTCACCTAGTGCAG | 17500 fluorescence intensity (a.u.)
TTCTTCACCGTTTTGTTTTCTCTGCGCCTCAAATTTCCTTCGGAGTCACCTAGTGCAG | 12000 fluorescence intensity (a.u.)
CTTTTATTTAACGGATGTTTCACCATGGTCTTTACTGTAGCGGAGTCACCTAGTGCAG | 9320 fluorescence intensity (a.u.)
